# According to PubChem BioAssay (NCI):
# The panel holds about 83,000 compounds, 20% with a hit somewhere; the sample as a whole holds those more often.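 96-well plates, one dose, 48 hours. Percent growth reported; active if below 10.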 Values without a mark were called inactive. Active and inactive are the calls of the source.
# Tests used:
# Assay in all cases: NCI-60 one-dose screen, 48 h (100 = growth as untreated, 0 = no growth, -100 = all killed)
# Conditions in all cases: 10 µM
# SR leukemia = tested on: SR leukemia
# RPMI-8226 leukemia = tested on: RPMI-8226 leukemia
# OVCAR-8 ovarian = tested on: OVCAR-8 ovarian
# OVCAR-4 ovarian = tested on: OVCAR-4 ovarian
# SK-OV-3 ovarian = tested on: SK-OV-3 ovarian
# IGROV1 ovarian = tested on: IGROV1 ovarian
# OVCAR-3 ovarian = tested on: OVCAR-3 ovarian
# HS 578T breast = tested on: HS 578T breast
# NCI/ADR-RES ovarian = tested on: NCI/ADR-RES ovarian
# OVCAR-5 ovarian = tested on: OVCAR-5 ovarian
Compound,growth (SR leukemia),growth (RPMI-8226 leukemia),growth (OVCAR-8 ovarian),growth (OVCAR-4 ovarian),growth (SK-OV-3 ovarian),growth (IGROV1 ovarian),growth (OVCAR-3 ovarian),growth (HS 578T breast),growth (NCI/ADR-RES ovarian),growth (OVCAR-5 ovarian)
CCOC(=O)N/C(=C1/OCCN1C)[P+](c1ccccc1)(c1ccccc1)c1ccccc1,66.6%,34.2%,89.3%,65.4%,95.1%,62.5%,84.7%,62.4%,106%,–
O=c1nc(-c2ccccc2)cc(-c2cc3ccccc3nc2Cl)[nH]1,–,-29.4% (active),-68.1% (active),80.6%,84.8%,56.8%,8.83% (active),69.6%,-70.1% (active),40.9%
COC(=O)C(Cc1ccc(O)c(O)c1)NC(=O)C(CSC/C=C(\C)CCCC(C)CCCC(C)CCCC(C)C)NC(C)=O (configuration not stated),–,-5.06% (active),10.8%,19.7%,41.7%,17.4%,34.8%,25.5%,73.8%,28%
COc1ccccc1C(=O)NNC(=O)CSc1nc2c(c(=O)[nH]1)CCCC2,96.4%,98.1%,109%,105%,94.1%,92.5%,102%,108%,104%,–
COc1ccc(C(=O)/C=C/c2ccc(Cl)c(C(F)(F)F)c2)cc1S(N)(=O)=O,–,2.54% (active),-73.4% (active),-99.7% (active),9.96% (active),-91.5% (active),-66.5% (active),-41.3% (active),-44% (active),-100% (active)
N#Cc1c(-c2ccc(F)cc2)nc(SCc2ccc([N+](=O)[O-])cc2)nc1N1CCOCC1,–,80.3%,53.1%,57.2%,44.5%,80.5%,69.7%,15.6%,41.6%,92.1%
C=CC(=O)Nc1nc(-c2cccc(NS(=O)(=O)c3cccc4c(N(C)C)cccc34)c2)cs1,–,-36.2% (active),-38.9% (active),7.55% (active),47.4%,-74.1% (active),-69.4% (active),-0.555% (active),-56.7% (active),-61.6% (active)
O=C(Nc1ccc(Cl)c(C(F)(F)F)c1)c1cncc(C#Cc2cnc3ccc(N4CCOCC4)nn23)c1,2.44% (active),–,3.66% (active),13.6%,10.7%,-14.1% (active),13.6%,-25.3% (active),-5.95% (active),19.4%
NC1=NC(c2ccccc2Cl)N=C(Nc2nn[nH]n2)N1 (configuration not stated),–,99.2%,102%,99.8%,123%,115%,107%,103%,104%,118%
O=C1Nc2ccc(Cl)cc2/C1=C/c1ccc(OCc2ccccn2)cc1,–,73.9%,45.9%,-1.81% (active),89.2%,54.6%,57.3%,14.8%,14.1%,88.2%
[2H]C([2H])([2H])Oc1ccc2ncc(C#Cc3cncc(C(=O)Nc4ccc(CN5CCN(C)CC5)c(C(F)(F)F)c4)c3)n2n1,-9.99% (active),–,-25.7% (active),-34.6% (active),-58.4% (active),-62.5% (active),-78.8% (active),-47.9% (active),-68% (active),-92.9% (active)
COc1ccc2nc(Cl)c(-c3cc(-c4ccccc4)nc(=S)[nH]3)cc2c1,–,71.7%,68.2%,90.1%,37.4%,79%,80.8%,31.7%,40.9%,95.1%
O=C(Nc1cccc(-c2cn(-c3ccc4oc(=O)ccc4c3)nn2)c1)Nc1cc(C(F)(F)F)cc(C(F)(F)F)c1,–,6.66% (active),34.6%,7.53% (active),36.5%,29.9%,16.2%,27.7%,50.4%,66.4%
Cc1ccc(S(=O)(=O)c2nc(-c3ccccc3)oc2S(=O)(=O)CC(=O)N2CCCC2)cc1,–,-53.4% (active),-86.7% (active),-92.7% (active),68.4%,18.4%,-92.8% (active),20.5%,-69.5% (active),-87.2% (active)
O=C(N/N=C/c1ccc(B(O)O)o1)c1[nH]c2ccc(Br)cc2c1-c1ccccc1,–,28.2%,14.1%,56.1%,25.5%,51.8%,14%,0.269% (active),-34.6% (active),43.5%
COc1cc2c3c(n(CCCn4ccnc4)c(=O)c2cc1OC)-c1nc2c(cc1C3=O)OCO2,–,44.3%,43.6%,80.9%,18.3%,56%,48.5%,119%,84.2%,57.2%
CC1=C2C(=C[C@@](C)(CO)[C@@H]2O)/C(=N\N)[C@](C)(O)C12CC2,–,56.2%,1.18% (active),-21.7% (active),-24.7% (active),-11.3% (active),-24.4% (active),-12.5% (active),-43.2% (active),-42.8% (active)
O=C(c1ccc(Cl)cc1)C1[C@H](c2ccc(Br)cc2)[C@@H](c2ccccc2)NC12C(=O)Nc1ccccc12 (some centres not stated),–,-8.78% (active),7.73% (active),12%,12.7%,6.67% (active),-30.1% (active),-8.79% (active),-53.1% (active),-25.8% (active)
O=c1[nH]c2ccccc2cc1CSc1ccc(Nc2nccc(-c3ccc4ccccc4c3)n2)cc1,–,67.5%,-28% (active),-13.6% (active),116%,73.9%,13.1%,60.6%,24.4%,62.9%
Cc1ccc(-c2cc(-c3cc4ccccc4nc3Cl)[nH]c(=O)n2)cc1,–,-30.1% (active),-49.3% (active),48.1%,51.6%,28.6%,8.33% (active),1.21% (active),-38.8% (active),-8.44% (active)
CC(C)NC(=O)c1cc(-c2ccc(NC(=O)Nc3ccc(N4CCN(C)CC4)c(C(F)(F)F)c3)cc2)nc2cccnc12,–,-37.5% (active),-81.4% (active),-87.8% (active),-93.1% (active),-86.9% (active),-84.9% (active),-42.1% (active),-61.7% (active),-99.5% (active)
O=C(c1ccc(O)cc1)C1[C@H](c2ccc(Br)cc2)[C@@H](c2ccccc2)NC12C(=O)Nc1ccccc12 (some centres not stated),–,23%,32.4%,34.1%,77.3%,25.8%,15%,28.5%,22.4%,58.7%
O=C1Nc2ccc(Cl)cc2/C1=C/c1cccc(OCc2ccccc2)c1,–,-28.1% (active),14.6%,33.5%,75.3%,36.7%,8.28% (active),6.44% (active),8.34% (active),69.2%
O=c1oc2ccc(-c3ccc(F)cc3F)cc2c(=O)n1-c1ccc(F)c(Cl)c1,–,-31% (active),3.87% (active),10.5%,-9.67% (active),13%,3.83% (active),-0.875% (active),-15.2% (active),-5.91% (active)
COc1ccc(C(=O)Nc2ccc(-c3ccc4c(c3)NC(=O)/C4=C\c3ccc[nH]3)cc2)cc1,–,65.5%,-22.3% (active),-36.8% (active),79.2%,65.9%,9.86% (active),-0.0796% (active),-42.8% (active),51.8%
CC1(C)CC[C@]23CC[C@]4(C)[C@H](CC[C@@H]5[C@@]6(C)CC[C@H](N)C(C)(C)[C@@H]6CC[C@]54C)[C@H]2[C@H]1OC3=O,–,-31.4% (active),-50.7% (active),-90.3% (active),-32.1% (active),-94.2% (active),-81% (active),-62.2% (active),-69.4% (active),-99.9% (active)
O=C1CCC(N2Cc3c(C#CCCCNC(=O)c4ccc(NC(=O)[C@@H]5NC6(CCCCC6)[C@@]6(C(=O)Nc7cc(Cl)ccc76)[C@H]5c5cccc(Cl)c5F)cc4)cccc3C2=O)C(=O)N1 (some centres not stated),–,43.7%,69%,56.5%,74.2%,11.7%,72.3%,46.2%,85.7%,76.6%
O=C1NC(=NC23CC4CC(CC(C4)C2)C3)N/C1=C\c1ccc2ncoc2c1,–,-4.5% (active),13.4%,13.4%,26.8%,3.59% (active),24.1%,-0.689% (active),4.58% (active),-14.4% (active)
